# Reference: PMC9574860, “Chemical Toolkit for PARK7: Potent, Selective, and High-Throughput” (Journal of Medicinal Chemistry, 2022)
# Hit rate of the full screen: of about 7,900 compounds, about 400 (5.1%) showed an effect of 50% or more. Many of the other results were omitted from the sample, so strong results are more common in it than they were.
# Biological target: Parkinson's disease protein 7 (PARK7/DJ1) (human, UniProt Q99497)
# Assay: primary screen, percent inhibition; read as competition with a fluorescent probe by fluorescence polarization; higher = more effect of the substance
# Settings: 100 µM
# Procedure, shortened: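 Covalent fragments at 100 μM final were incubated 2 h with 0.2 μM PARK7, then 20 nM probe JYQ-107 added for a further 2 h. Fluorescence polarization read at 480/520 nm; relative FP loss versus reference controls gave remaining enzyme activity.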
# Parkinson's disease protein 7 (PARK7/DJ1), sequence (Q99497 whole entry, looked up): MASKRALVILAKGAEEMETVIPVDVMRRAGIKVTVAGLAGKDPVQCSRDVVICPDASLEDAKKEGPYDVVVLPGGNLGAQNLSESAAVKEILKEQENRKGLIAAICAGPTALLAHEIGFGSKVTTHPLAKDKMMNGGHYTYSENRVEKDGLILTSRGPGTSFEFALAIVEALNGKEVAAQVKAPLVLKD
row,SMILES,Inhibition %
1,NC(=O)c1csc(C(=O)CCl)c1,101%
2,CC1CC(N2CC=C(c3ccc(F)cc3)CC2)C(=O)O1 (centres unmarked),5.18%
3,O=C(CCl)N1CCc2sccc2C1,83.6%
4,N#Cc1cnccc1S,92.5%
5,CN(C)Cc1ccc(B2OC(C)(C)C(C)(C)O2)s1,5.59%
6,O=C(Cc1cccc(C(F)F)c1)Nc1cccc(S(=O)(=O)F)c1,52%
7,C=CC(=O)Nc1ccc2c(c1)CCCC(=O)N2,4.19%
8,C=CC(=O)N1CCc2ccc(C(=O)O)cc2CC1,4.84%
9,CC(=O)Nc1ccc(S(=O)(=O)F)cc1,15.8%
10,O=[N+]([O-])c1ccc(C(F)(F)F)c(S(=O)(=O)F)c1,102%
11,C=CC(=O)Nc1nc(COC)cs1,8.35%
12,CS(=O)(=O)OC1CCOC(c2ccncc2)C1 (centres unmarked),7.05%
13,N#Cc1ccc(C(=O)CCl)cc1,18.8%
14,CN(CC(=O)Nc1ncc(S(=O)(=O)F)s1)S(C)(=O)=O,9.17%
15,C=CC(=O)N1CCC(CN(C)Cc2scnc2C)C1 (centres unmarked),13.2%
16,Cc1noc(C2CCN(Cc3cc(C#N)n(C)c3)C2)n1 (centres unmarked),6.79%
17,O=C(CCl)NCCc1ccsc1,27.9%
18,CC1=NOC(=O)C1CCC(=O)O (centres unmarked),8.64%
19,O=C1SCCN1CN1CCN(c2ccccc2F)CC1,3.81%
20,C=CC(=O)Nc1cn(C)nc1C1CC1,10%
21,C=CC(=O)Nc1nc2c(s1)COCC2,6.4%
22,Cc1cc(C)nc(S(=O)(=O)F)n1,55.9%
23,O=C(CCl)N(C1CCCC1)C1CCS(=O)(=O)C1 (centres unmarked),7.16%
24,COCCn1c(C)cc(C(=O)CCl)c1C,49.1%
25,O=C(Cc1ccc2c(c1)CCO2)Nc1cccc(S(=O)(=O)F)c1,94.3%

row,SMILES,Inhibition %
1,Cc1coc(B2OC(C)(C)C(C)(C)O2)c1,4.69%
2,COc1ccc(C2=NC(=Cc3csc(C)n3)C(=O)O2)cc1,14.1%
3,CS(=O)C1(CNC(=O)c2cccc(S(=O)(=O)F)c2)CCC1 (centres unmarked),97.3%
4,O=c1[nH]c(=O)n(CCC2OCCO2)cc1Cl,5.36%
5,C=CC(=O)NCC1CCC(F)(F)CC1,5.38%
6,CC1CC(Sc2ccccc2F)C(=O)O1 (centres unmarked),-0.183%
7,C=CC(=O)NC1C2CCOC2C12CCCC2 (centres unmarked),5.2%
8,N#Cc1cc(C(=O)NCC2CCc3nccn3C2)c[nH]1 (centres unmarked),16.5%
9,Cc1cc(Br)ccc1NC(=O)CCl,19.7%
10,C=CC(=O)Nc1ccc2occc2c1,9.28%
11,Cc1ccc2ccccc2c1B(O)O,0.986%
12,CC1(C)OB(c2cccc3scnc23)OC1(C)C,3.85%
13,CC1(C)COCCN1Cn1nc(-c2ccccc2)oc1=O,8.59%
14,NS(=O)(=O)c1ccc(CCNC(=O)CCl)cc1,17.2%
15,CC(=O)c1oc2ccccc2c1NC(=O)CCl,9.9%
16,O=C(CCCl)Nc1ccc(Cl)cc1,9.16%
17,O=S1(=O)C=CC(c2ccccc2)C1 (centres unmarked),12.1%
18,O=S(=O)(F)CCSc1nnc2ccccn12,53.9%
19,N#CC1(CC2CO2)CCC1 (centres unmarked),3.78%
20,Cc1ccc(C(=O)CCl)cc1,32.3%
21,O=C(CCl)NCc1ccc(OC(F)(F)F)cc1,5.21%
22,CN1CCN(CCCCl)CC1.Cl.Cl,9.44%
23,CC1(C)OB(c2ccc(S(=O)(=O)NCCO)cc2)OC1(C)C,4.41%
24,CC1(S(=O)(=O)NC2CN(c3ccc(F)cc3)C2=O)CC1 (centres unmarked),10.3%
25,CC(c1nc2ccccc2s1)N(C)C(=O)CCl (centres unmarked),97.3%

row,SMILES,Inhibition %
1,C=CC(=O)Nc1ccc2c(cnn2C(F)F)c1,6.45%
2,C=CC(=O)N1CCCC(c2n[nH]c(=O)o2)C1 (centres unmarked),1.49%
3,Cc1noc(C)c1Cn1c(-c2ccccn2)noc1=O,0.962%
4,C=CC(=O)N1CCCc2[nH]c3ccc(F)cc3c2C1,71.3%
5,COc1ccc(C(=O)NNC(=O)CCl)cc1,-3.11%
6,C=CC(=O)N1CCc2cc(F)ccc2C1,10.6%
7,CCN1CCN(c2ccc(NC(=O)CCl)cc2)CC1.Cl,37.8%
8,O=S(=O)(F)c1ccc2[nH]ncc2c1,53%
9,C=CC(=O)NCC1CCSCC1,2.54%
10,C=CC(=O)N1CCC(C(=O)NCC(F)(F)F)C1 (centres unmarked),4.08%
11,NS(=O)(=O)c1ccc(NC(=O)CCl)cc1,69.2%
12,N#Cc1nc(-c2ccc(Cl)c(Cl)c2)oc1N,5.93%
13,Cc1cc(C)cc(NC(=O)CCl)c1,11.3%
14,Cc1ccccc1CN(C)C(=O)CCl,56.6%
15,O=C(OCc1ccccc1)N1CCCCC1CS(=O)(=O)F (centres unmarked),16%
16,C=CC(=O)N1CCC(CNC(C)=O)CC1,25%
17,Cc1oncc1Cn1c(-c2ccncc2)noc1=O,59.3%
18,COCC1(C(=O)Nc2cccc(S(=O)(=O)F)c2)CCCC1,94.3%
19,COc1ccc(CNC(=O)CCl)cc1OC,6.67%
20,O=C(NCc1ccc(Cl)cc1)n1ccnc1,-1.68%
21,Cc1cc(NS(=O)(=O)C=Cc2ccccc2)ccn1,29.4%
22,OB(O)c1ccc(OCc2ccc(Cl)cc2)cc1,-0.814%
23,C=CC(=O)N1CCOCC1CC (centres unmarked),7.47%
24,CC(c1ccc(F)cc1)N(C)C(=O)CCl (centres unmarked),96.3%
25,Cc1cc(CN(C)c2ccc(C#N)nc2)no1,-2.05%

row,SMILES,Inhibition %
1,C=CC(=O)Nc1ccc2c(c1)CCC2,7.23%
2,CCN(Cc1ccc2c(c1)OCO2)C(=O)CCl,9.14%
3,C=CC(=O)Nc1ccc2sncc2c1,97.4%
4,C=CC(=O)NC(C)c1csnn1 (centres unmarked),10%
5,COC(=O)c1ccccc1S(=O)(=O)F,52.5%
6,COC(=O)c1ccc(Oc2ccc(C#N)nc2)cc1,6.29%
7,CS(=O)(=O)OCC1(C#N)CCCCC1,8.05%
8,C=CC(=O)NC1CCOC2(CCSC2)C1 (centres unmarked),6.26%
9,O=C(CCl)NCC1CCOC1 (centres unmarked),8.14%
10,C=CC(=O)Nc1nc2cnccn2n1,23%
11,CC(C)C(=O)Nc1ccc(C(=O)CCl)cc1,2.39%
12,CCC1(c2ccccc2)NC(=O)N(NC(=O)CCl)C1=O (centres unmarked),6.48%
13,O=C(O)c1ccc(S(=O)(=O)F)cc1,49.1%
14,CC(F)(F)C1(C(=O)Nc2cccc(S(=O)(=O)F)c2)CC1,95.7%
15,O=S(=O)(C=Cc1ccc(Cl)cc1)NCC1CCCO1 (centres unmarked),6.48%
16,N#CC1COCCN1C(=O)c1cccc(S(=O)(=O)F)c1 (centres unmarked),93.6%
17,COc1ccc(S(=O)(=O)N(C)C)cc1NC(=O)CCl,20.4%
18,Cc1ccc(Sc2ccc(NC(=O)CCl)cc2)cc1C,34.5%
19,Cc1cc(C#N)cc(C(=O)O)n1,4.24%
20,N#CC(=Cc1cccc(Cl)c1Cl)C(N)=O,8.01%
21,O=C(CCl)N1c2ccccc2Sc2ccccc21,1.08%
22,Cc1ccc(CN(C)C(=O)CCl)o1,40.8%
23,CC(C)c1ccc(NC(=O)CCl)cc1,95.8%
24,O=C(CCl)NCc1ccc(Cl)cc1,2.75%
25,OC1(C2CO2)CCCC1 (centres unmarked),3.59%

row,SMILES,Inhibition %
1,Cn1ccc(C(=O)CCl)c1,49%
2,O=C1CC(C(F)(F)F)N(C(=O)CCl)c2ccccc2N1 (centres unmarked),53%
3,O=c1[nH]nc(S)n2cccc12,26.7%
4,C=CC(=O)N[C@@H]1C=C[C@H](CO)C1,8.28%
5,O=C(CCl)Nc1ccc(Cl)c(F)c1,36.8%
6,Cc1ccc(S)nn1,28.1%
7,CN(CCOc1ccccc1F)c1cccnc1C#N,40.3%
8,C=CC(=O)N[C@H](C(=O)O)c1ccccc1,3.77%
9,CNC(=O)Oc1cccc(N)c1,20.5%
10,Cc1ccc(C=CS(=O)(=O)Nc2ccc(C#N)cn2)cc1,11.1%
11,O=C(c1cccs1)N1CCOC(CS(=O)(=O)F)C1 (centres unmarked),14.7%
12,CC(NC(=O)CCl)c1ccc(Cl)cc1 (centres unmarked),6.77%
13,c1cc2ccc(OCC3CO3)cc2[nH]1 (centres unmarked),5.75%
14,CC1CC(N2CCc3c(nc(C4CC4)n3C)C2)C(=O)O1 (centres unmarked),5.37%
15,C=CC(=O)N1CC(=O)NC2CCCCC21 (centres unmarked),24.2%
16,CCc1ccc(NC(=O)CCl)cc1,99.1%
17,Cc1noc(C)c1Cn1c(-c2ccccc2)noc1=O,14.3%
18,CC1(C)OB(CC2CC3(CCOCC3)C2)OC1(C)C,3.09%
19,C=CC(=O)N1CCC(S(=O)(=O)C(C)C)CC1,5.57%
20,CC(=O)c1ccc(F)c(B2OC(C)(C)C(C)(C)O2)c1,5.97%
21,Nc1ccc(N2CCC2=O)cc1,16.5%
22,O=C1CN(C(=O)CCl)CCN1,62.6%
23,CCn1cc(S(=O)(=O)Oc2cccc(F)c2)nc1C,3.67%
24,C=CC(=O)N1CCCC(c2nc(C)c(C)s2)C1 (centres unmarked),6.18%
25,COc1ccc(B2OC(C)(C)C(C)(C)O2)c(N)c1,56%
